Assay results published in PubChem BioAssay (NCATS).
Records with an inconclusive call do not appear. Activity calls are given as the source filed them. Unless noted, calls come from the whole dose curve; as a rule, active = well fitted curve in the direction sought with a large enough effect; inconclusive = small, poorly fitted or top-dose-only effect, or another doubt; inactive = no such curve, though single readings can be large; an effect the other way counts as inactive or inconclusive.

What was measured:
[1] = target: Lysosomal acid glucosylceramidase (Homo sapiens) (UniProt P04062); assay: Glucocerebrosidase-p2 (AID 348; in the data active = potency below about 10 µM; note: potency is the fitted concentration of half-maximal effect); conditions: purified GBA, blue fluorogenic substrate, 40 min
Chain of Lysosomal acid glucosylceramidase (Homo sapiens) (P04062 whole entry, looked up): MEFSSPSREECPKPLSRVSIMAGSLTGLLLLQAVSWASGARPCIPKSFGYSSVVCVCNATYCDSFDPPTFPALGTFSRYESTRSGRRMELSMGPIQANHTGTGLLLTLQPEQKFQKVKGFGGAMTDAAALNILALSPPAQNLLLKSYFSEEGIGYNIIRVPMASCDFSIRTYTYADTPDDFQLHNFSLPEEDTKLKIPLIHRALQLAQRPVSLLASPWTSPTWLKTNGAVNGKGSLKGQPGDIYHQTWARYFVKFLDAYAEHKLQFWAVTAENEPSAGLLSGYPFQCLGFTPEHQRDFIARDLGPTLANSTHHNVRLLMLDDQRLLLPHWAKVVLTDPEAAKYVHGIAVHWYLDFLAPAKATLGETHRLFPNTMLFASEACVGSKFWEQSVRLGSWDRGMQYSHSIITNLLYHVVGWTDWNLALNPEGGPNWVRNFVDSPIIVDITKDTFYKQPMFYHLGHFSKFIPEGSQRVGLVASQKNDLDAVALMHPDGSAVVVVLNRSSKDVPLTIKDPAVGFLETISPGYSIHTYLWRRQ
Procedure, shortened: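 Normal human glucocerebrosidase (0.2 nM) with blue fluorogenic substrate (80 uM final) in citrate/phosphate pH 5.9 with 10mM sodium taurocholate, 0.01% tween-20; 40 min RT, NaOH/glycine stop; fluorescence Ex 365/Em 440; AC50 from a titration from 0.6 nM upwards.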

[2] = AP1 Signaling Pathway (AID 357; active = well fitted curve in either direction with a large enough effect, not every such curve was filed as active;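 note: ME-180 reporter cells stimulated with EGF at its EC50 level; % is set by controls: 0 for no effect and ±100 for the full control effect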); conditions: ME-180 AP-1-bla reporter, EGF-induced, beta-lactamase ratio, 5 h; at 7.69 µM (top of the series) unless noted
Procedure, shortened: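 Cells are seeded overnight, exposed to compound titrations and an EC50 level of EGF for 5 hours at 37 °C, then loaded with CCF4 dye for 2.5 hours. Beta-lactamase activity under the AP-1 element is read as a blue/green ratio.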

[3] = target: Cytochrome P450 1A2 (Homo sapiens) (UniProt P05177); assay: p450-cyp1a2 (AID 410; calls by dose curve; note: potency is the fitted concentration of half-maximal effect); conditions: recombinant CYP1A2, luciferin-ME demethylation, luminescence; series mostly up to 57 µM
Chain of Cytochrome P450 1A2 (Homo sapiens) (P05177 whole entry, looked up): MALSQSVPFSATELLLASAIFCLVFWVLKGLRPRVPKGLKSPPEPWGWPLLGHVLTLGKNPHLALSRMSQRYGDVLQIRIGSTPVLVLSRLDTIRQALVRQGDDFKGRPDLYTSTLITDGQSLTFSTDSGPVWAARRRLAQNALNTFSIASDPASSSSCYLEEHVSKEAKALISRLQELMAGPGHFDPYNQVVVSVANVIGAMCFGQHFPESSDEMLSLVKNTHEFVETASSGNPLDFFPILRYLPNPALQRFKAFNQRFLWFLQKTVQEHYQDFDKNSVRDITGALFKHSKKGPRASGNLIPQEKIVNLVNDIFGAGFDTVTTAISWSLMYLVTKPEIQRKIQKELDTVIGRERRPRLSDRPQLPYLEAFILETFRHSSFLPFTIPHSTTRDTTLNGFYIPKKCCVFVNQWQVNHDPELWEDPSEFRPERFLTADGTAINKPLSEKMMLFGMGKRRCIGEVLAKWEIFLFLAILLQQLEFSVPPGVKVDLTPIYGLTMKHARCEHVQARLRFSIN
Procedure, shortened: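 O-Demethylation of luciferin 6' methyl ether by human CYP1A2 is monitored as luciferase luminescence. Substrate sits at Km (100uM); enzyme is 20nM. Values are scaled to 57 uM furafylline as maximal inhibition.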

[4] = NFAT Signaling Pathway (AID 444; active = well fitted curve in either direction with a large enough effect, not every such curve was filed as active;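 note: carbachol stimulus at about its EC50 of 1 µM final; % is set by controls: 0 for no effect and ±100 for the full control effect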); conditions: Jurkat NFAT-bla M1, carbachol, beta-lactamase ratio, 5 h; at 7.69 µM (top of the series) unless noted
Procedure, shortened: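 Jurkat cells carrying an NFAT-driven β-lactamase reporter and co-transfected muscarinic M1 receptor were treated with compound plus carbachol (1 uM final, an EC50 level) for 5 h at 37 °C. CCF4 loading followed for 1 h at RT; 460/530 nm ratio gave %activity.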

[5] = Stat Signaling Pathway (AID 446; active = well fitted curve in either direction with a large enough effect, not every such curve was filed as active;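 note: ME-180 cervical cancer cells given 40 pM IL-6 alongside compound; SIE-controlled beta-lactamase reporter measured as 460/530 nm FRET emission ratio; % is set by controls: 0 for no effect and ±100 for the full control effect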); conditions: ME-180 SIE beta-lactamase reporter, IL-6 stimulated, 5 h; at 7.69 µM (top of the series) unless noted
Procedure, shortened: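 Emission at 460 and 530 nm (excitation 405 nm) reports SIE-controlled beta-lactamase in ME-180 cells. Cells received compound with 40 pM IL-6 for 5 hrs at 37 C; data scaled between 300 pM IL-6 and 125 nM JAK-inhibitor controls.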

[6] = target: Glucocorticoid receptor (Homo sapiens) (UniProt P04150); assay: GR-GFP Redistribution (AID 450;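 active = compounds whose dose series gives a full or clear partial fitted curve of increased nuclear translocation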; note: potency is the fitted concentration of half-maximal effect); conditions: U2OS GR-GFP nuclear translocation, laser cytometry, 2 h
Chain of Glucocorticoid receptor (Homo sapiens) (P04150 whole entry, looked up, the tested form may be a part): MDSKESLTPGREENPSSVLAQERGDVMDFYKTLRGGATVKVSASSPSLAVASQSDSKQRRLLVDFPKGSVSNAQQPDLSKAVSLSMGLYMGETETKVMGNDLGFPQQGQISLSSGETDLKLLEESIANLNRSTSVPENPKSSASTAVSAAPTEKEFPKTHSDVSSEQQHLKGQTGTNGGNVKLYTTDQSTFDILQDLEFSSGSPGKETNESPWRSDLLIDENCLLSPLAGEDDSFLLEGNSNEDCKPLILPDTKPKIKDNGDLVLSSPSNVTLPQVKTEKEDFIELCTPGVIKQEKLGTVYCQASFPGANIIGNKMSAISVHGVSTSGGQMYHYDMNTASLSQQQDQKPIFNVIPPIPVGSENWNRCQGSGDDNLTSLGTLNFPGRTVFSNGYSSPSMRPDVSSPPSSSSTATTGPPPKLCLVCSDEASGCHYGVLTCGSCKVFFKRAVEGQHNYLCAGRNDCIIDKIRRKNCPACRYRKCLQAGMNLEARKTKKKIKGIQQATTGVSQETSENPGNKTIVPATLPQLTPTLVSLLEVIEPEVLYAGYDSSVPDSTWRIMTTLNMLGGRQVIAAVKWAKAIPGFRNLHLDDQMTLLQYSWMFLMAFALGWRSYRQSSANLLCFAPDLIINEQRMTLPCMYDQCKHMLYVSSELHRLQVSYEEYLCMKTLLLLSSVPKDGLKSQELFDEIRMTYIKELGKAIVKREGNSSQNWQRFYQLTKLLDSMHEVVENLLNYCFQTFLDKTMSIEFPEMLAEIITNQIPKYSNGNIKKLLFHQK

[7] = target: Glucocorticoid receptor (Homo sapiens) (UniProt P04150); assay: GR-EFC Redistribution (AID 451; calls by dose curve; note: potency is the fitted concentration of half-maximal effect); conditions: CHO-K1 GR-EFC translocation, beta-gal luminescence, 2 h
Procedure, shortened: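 CHO-K1 cells stably expressing nuclear-localized β-gal enzyme acceptor and GR fused C-terminally to the enzyme donor fragment; ligand-driven nuclear translocation restores β-gal by complementation. Compounds titrated up to 46 uM final, 2 h at 37 °C; luminescence read.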

[8] = target: Mitogen-activated protein kinase 10 (Mus musculus) (UniProt Q61831); assay: JNK3 AlphaScreen Assay (AID 530; active = well fitted curve in either direction with a large enough effect, not every such curve was filed as active;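 note: kinase came from lysate of stimulated human HepG2 cells; signal reports phosphorylation of biotinylated GST-cJun 1-79 at Ser73 with 10 µM ATP; % is set by controls: 0 for no effect and ±100 for the full control effect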); conditions: JNK3 lysate, c-Jun phosphorylation; series mostly up to 57.1 µM
Procedure, shortened: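 Phosphorylation of biotinylated GST-cJun(1-79) at Ser73 is measured by AlphaScreen proximity luminescence. Enzyme is JNK3 in HepG2 lysates activated with interleukin-1beta and tumor necrosis factor alpha; ATP is 10 uM final.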

[9] = target: Cytochrome P450 3A4 (Homo sapiens) (UniProt P08684); assay: qHTS Assay for Inhibitors and Substrates of Cytochrome P450 3A4 (AID 884); conditions: recombinant CYP3A4, Luciferin-PPXE luminescence; series mostly up to 57.1 µM; note: potency is the fitted concentration of half-maximal effect; nearly all actives have a fitted effect of over 50% in size
Chain of Cytochrome P450 3A4 (Homo sapiens) (P08684 whole entry, looked up): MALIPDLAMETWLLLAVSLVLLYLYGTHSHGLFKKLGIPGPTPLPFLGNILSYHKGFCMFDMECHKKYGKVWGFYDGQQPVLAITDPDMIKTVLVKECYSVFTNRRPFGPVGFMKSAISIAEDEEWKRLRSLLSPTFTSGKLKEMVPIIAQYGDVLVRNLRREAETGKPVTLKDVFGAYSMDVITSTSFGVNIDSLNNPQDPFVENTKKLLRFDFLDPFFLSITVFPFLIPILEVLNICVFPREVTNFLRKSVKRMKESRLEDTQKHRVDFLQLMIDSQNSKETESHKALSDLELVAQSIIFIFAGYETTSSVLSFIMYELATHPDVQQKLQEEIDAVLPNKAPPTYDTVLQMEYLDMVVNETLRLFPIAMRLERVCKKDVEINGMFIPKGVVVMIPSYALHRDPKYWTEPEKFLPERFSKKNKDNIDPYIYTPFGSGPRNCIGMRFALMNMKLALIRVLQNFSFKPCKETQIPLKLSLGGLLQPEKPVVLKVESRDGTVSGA
Procedure, shortened: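 Luminescent readout of luciferin produced by CYP3A4 (20 nM) dealkylation of Luciferin-PPXE, 25 uM (its KM). NADPH-driven reaction ran 60 min at RT after 10 min compound preincubation; data scaled to 57 uM ketoconazole as 100% inhibition.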

[10] = target: Cytochrome P450 3A4 (Homo sapiens) (UniProt P08684); assay: qHTS Assay for Activators of Cytochrome P450 3A4 (AID 885); conditions: recombinant CYP3A4, Luciferin-PPXE luminescence, 60 min; series mostly up to 57.1 µM; note: nearly all actives have a fitted effect of over 65% in size
Procedure, shortened: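 Activators are scored by enhanced luminescence from CYP3A4 conversion of luciferin-PPXE (25uM, equal to KM) to luciferin, after 60 min at RT with an NADPH-regenerating system.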

[11] = Confirmation and Secondary Assay for Modulators of Hemoglobin Beta Chain Splicing at IVS2 654 locus (AID 910); conditions: HeLa EGFP-654 splicing reporter, GFP fluorescence, 48 h; series mostly up to 38.3 µM;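 note: per-well total GFP intensity by laser scanning cytometry after 2-day treatment; % of control where 0% means no effect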
Procedure, shortened: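 HeLa cells stably carrying EGFP interrupted by mutant beta-globin IVS2-654 intron (CMV-driven) were treated with compound for 2 days at 37C; corrected splicing was scored as total peak GFP intensity per well (488 nm excitation, 500-520 nm emission).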

[12] = qHTS Assay for Identification of Small Molecule Agonists for Hypoxia Response Element Signaling Pathway (AID 914; active = well fitted activation curve with a large enough effect in the signal ratio, with a control signal flat, not every such curve was filed as active; the % refers to the signal ratio; note: % of control where 0% means no effect); conditions: ME-180 HRE-bla reporter, beta-lactamase ratio, CoCl2, 17 h; activation: stronger effect = higher value
Procedure, shortened: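 ME-180 cells carrying an HRE-driven beta-lactamase reporter were treated with compounds in a titration series plus an EC50 level of CoCl2 for 17 h at 37 degrees Celsius; CCF4 readout as the 460nm/530nm ratio gave AC50 values.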

[13] = Confirmation and Secondary Assay for Modulators of Hemoglobin Beta Chain Splicing at IVS2 705 locus (AID 930); conditions: HeLa EGFP-705 splicing reporter, GFP fluorescence, 48 h; series mostly up to 38.3 µM;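 note: HeLa cells stably expressing the EGFP-705 splicing reporter; % of control where 0% means no effect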
Procedure, shortened: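 HeLa cells stably carrying EGFP interrupted by mutant beta-globin IVS2-705 intron (CMV-driven) were seeded at 500 cells/well, treated next day with compound for 2 days at 37C; corrected splicing restores EGFP, read as total peak GFP intensity per well.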

[14] = qHTS Assay for Lipid Storage Modulators (AID 1519; calls by dose curve); conditions: Drosophila S3 cells, BODIPY lipid droplet/cell ratio, laser cytometry, cells loaded with oleic acid; for activity change, negative = inhibition: at 57.5 µM (top of the series)
Procedure, shortened: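 Cells seeded at 5,000 per well were treated with compounds over a concentration series and loaded with oleic acid (400 uM, as added). Lipid droplet fluorescence (488 nm excitation, 500-530 nm channel) was read by laser-scanning cytometry and normalized to 20 uM Triacsin C.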

[15] = target: Ubiquitin carboxyl-terminal hydrolase 1 (Homo sapiens) (UniProt O94782); assay: Inhibitors of USP1/UAF1: Pilot qHTS (AID 504865); conditions: purified USP1/UAF1, Ub-rhodamine cleavage fluorescence; series mostly up to 54.9 µM;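 note: rhodamine fluorescence freed from ubiquitin-rhodamine substrate followed over time; top concentration of the series differs between compounds; % is set by controls: 0 for no effect and ±100 for the full control effect; nearly all actives have a fitted effect of over 35% in size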
Chain of Ubiquitin carboxyl-terminal hydrolase 1 (Homo sapiens) (O94782 whole entry, looked up): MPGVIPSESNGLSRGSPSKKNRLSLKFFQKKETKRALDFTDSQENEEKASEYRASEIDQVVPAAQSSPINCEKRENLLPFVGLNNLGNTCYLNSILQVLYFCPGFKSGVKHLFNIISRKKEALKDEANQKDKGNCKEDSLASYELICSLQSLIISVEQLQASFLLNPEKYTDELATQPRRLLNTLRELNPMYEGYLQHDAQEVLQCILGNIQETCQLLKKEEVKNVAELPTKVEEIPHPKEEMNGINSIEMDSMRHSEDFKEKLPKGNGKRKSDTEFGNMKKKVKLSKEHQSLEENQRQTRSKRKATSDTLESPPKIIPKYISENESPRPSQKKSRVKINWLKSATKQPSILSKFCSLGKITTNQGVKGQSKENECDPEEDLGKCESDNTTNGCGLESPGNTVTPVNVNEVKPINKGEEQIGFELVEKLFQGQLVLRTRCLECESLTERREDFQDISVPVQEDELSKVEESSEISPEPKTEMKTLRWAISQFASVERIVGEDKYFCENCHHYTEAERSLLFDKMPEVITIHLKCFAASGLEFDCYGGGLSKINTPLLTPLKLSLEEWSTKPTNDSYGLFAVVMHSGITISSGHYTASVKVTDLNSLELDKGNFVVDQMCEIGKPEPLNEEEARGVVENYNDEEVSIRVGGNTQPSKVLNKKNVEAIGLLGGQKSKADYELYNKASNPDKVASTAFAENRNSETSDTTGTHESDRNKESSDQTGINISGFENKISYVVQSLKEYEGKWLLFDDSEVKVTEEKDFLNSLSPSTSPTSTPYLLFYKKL
Procedure, shortened: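 Enzyme-free wells gave the negative control, while test wells held 1nM USP1/UAF1 preincubated with compound for 15 min at room temperature. Ub-Rho at 150nM final started the reaction, and fluorescence at 480/540 nm was recorded kinetically.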

[16] = Primary qHTS for small molecule stabilizers of the endoplasmic reticulum resident proteome: Secreted ER Calcium Modulated Protein (SERCaMP) assay (AID 1508630); conditions: SH-SY5Y GLuc-SERCaMP (Gaussia luciferase released on ER calcium loss) secretion, thapsigargin, luminescence; series mostly up to 38.4 µM; note: % is set by controls: 0 for no effect and ±100 for the full control effect
Procedure, shortened: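 The SH-SY5Y reporter protocol was run at 3 concentrations up to 38.3 uM (primary) or 11 concentrations (follow-up): 16 h compound, 100 nM thapsigargin for 4 h, then extracellular luciferase luminescence.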

[17] = target: 3',5'-cyclic-AMP phosphodiesterase 4B (Homo sapiens) (UniProt Q07343); assay: qHTS Assay for Inhibitors of PDE-IV (AID 607; active = well fitted activation curve with a large enough effect in the main read-out, with a control signal flat, not every such curve was filed as active; note: % of control where 0% means no effect); conditions: HEK293 ACTOne CNG channel cells, membrane potential fluorescence; series mostly up to 22.9 µM
Chain of 3',5'-cyclic-AMP phosphodiesterase 4B (Homo sapiens) (Q07343 whole entry, looked up): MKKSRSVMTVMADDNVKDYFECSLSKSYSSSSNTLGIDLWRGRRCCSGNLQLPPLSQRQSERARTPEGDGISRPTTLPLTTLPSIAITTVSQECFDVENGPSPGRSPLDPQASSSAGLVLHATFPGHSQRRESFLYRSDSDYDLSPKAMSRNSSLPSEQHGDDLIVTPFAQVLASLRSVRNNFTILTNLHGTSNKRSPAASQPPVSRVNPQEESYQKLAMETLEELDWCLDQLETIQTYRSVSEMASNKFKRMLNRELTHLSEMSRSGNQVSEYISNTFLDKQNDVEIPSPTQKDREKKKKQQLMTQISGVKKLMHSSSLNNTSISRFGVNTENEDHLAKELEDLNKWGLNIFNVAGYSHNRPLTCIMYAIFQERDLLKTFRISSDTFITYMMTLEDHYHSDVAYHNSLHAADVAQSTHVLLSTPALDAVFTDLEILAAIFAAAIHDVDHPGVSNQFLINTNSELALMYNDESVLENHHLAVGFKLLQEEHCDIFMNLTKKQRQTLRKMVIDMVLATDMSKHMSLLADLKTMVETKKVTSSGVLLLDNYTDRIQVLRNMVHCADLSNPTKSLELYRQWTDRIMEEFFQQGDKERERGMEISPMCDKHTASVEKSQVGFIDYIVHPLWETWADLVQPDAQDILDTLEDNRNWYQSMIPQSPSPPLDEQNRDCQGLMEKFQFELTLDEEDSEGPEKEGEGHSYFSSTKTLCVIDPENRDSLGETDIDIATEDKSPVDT
Procedure, shortened: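 The readout is membrane depolarisation from a cAMP-sensing CNG channel, detected with a potential dye at ex 535/em 590. Cells were HEK293-derived (endogenous PDE-IV) at 1000 cells/well, titrated up to 22.9 uM final.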

[18] = target: Cytochrome P450 2C19 (Homo sapiens) (UniProt P33261); assay: qHTS Assay for Inhibitors and Substrates of Cytochrome P450 2C19 (AID 899); conditions: recombinant CYP2C19, luciferin-H EGE luminescence; series mostly up to 57.1 µM; note: potency is the fitted concentration of half-maximal effect; nearly all actives have a fitted effect of over 60% in size
Chain of Cytochrome P450 2C19 (Homo sapiens) (P33261 whole entry, looked up): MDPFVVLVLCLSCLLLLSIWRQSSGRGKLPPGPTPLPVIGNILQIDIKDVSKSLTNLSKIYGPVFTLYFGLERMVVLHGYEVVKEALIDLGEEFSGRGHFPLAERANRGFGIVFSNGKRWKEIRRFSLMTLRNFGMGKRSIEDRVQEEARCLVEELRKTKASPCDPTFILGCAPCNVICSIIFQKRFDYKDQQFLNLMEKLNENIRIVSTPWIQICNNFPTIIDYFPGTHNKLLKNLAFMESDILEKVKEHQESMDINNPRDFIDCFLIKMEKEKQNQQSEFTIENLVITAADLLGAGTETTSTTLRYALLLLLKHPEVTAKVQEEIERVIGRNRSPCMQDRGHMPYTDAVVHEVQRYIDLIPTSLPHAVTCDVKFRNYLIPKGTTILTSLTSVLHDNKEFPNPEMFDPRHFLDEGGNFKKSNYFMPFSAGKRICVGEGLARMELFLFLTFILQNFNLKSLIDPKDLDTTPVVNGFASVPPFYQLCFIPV
Procedure, shortened: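 In 50mM KPO4, the reaction held 5nM enzyme and KM-level (10uM) Luciferin-H EGE; it ran 60 min at 37C after NADPH regeneration and a 10 min compound preincubation. Luminescence values were scaled to 57uM ketoconazole as complete inhibition.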

[19] = measured here: cell count channel max response
[20] = measured here: lipid channel max response

COc1cccc(-c2cc(NCc3cccs3)ncn2)c1
active: Potency [3] 1.26 µM | Potency [9] 7.94 µM
25%: max response [14, 20]
10.6%: max response [14, 19]
inactive: Potency [1] > 11.4 µM | activity change, negative = inhibition [2] 3.15% | activity change, negative = inhibition [4] 17% | activity, negative = inhibition [5] -4.26% | Potency [6] > 46 µM | Potency [7] > 46 µM | outcome [8] | Potency [10] | outcome [11] | activation [12] -6.23% | outcome [13] | activity change, negative = inhibition [14] 9.36% | Potency [15] | Potency [16]

N#Cc1ccccc1-c1ccc2ncnc(N3CCNCC3)c2c1
active: Potency [3] 3.98 µM
inactive: Potency [1] > 11.4 µM | activity change, negative = inhibition [2] 6.5% | activity change, negative = inhibition [4] 17.9% | activity, negative = inhibition [5] 2.26% | Potency [6] > 46 µM | Potency [7] > 46 µM | outcome [8] | Potency [17] | Potency [10] | outcome [11] | outcome [13] | activity change, negative = inhibition [14] 7.44% | Potency [15] | Potency [16]
18.9%: max response [14, 19]
26.9%: max response [14, 20]

COc1cccc(-c2cncnc2NCc2ccccc2)c1
12.4%: max response [14, 19]
12.8%: max response [14, 20]
active: Potency [3] 5.01 µM | Potency [9] 0.316 µM | Potency [18] 1.58 µM
inactive: Potency [1] > 11.4 µM | activity change, negative = inhibition [2] -17.1% | activity change, negative = inhibition [4] 1.11% | activity, negative = inhibition [5] -9.01% | Potency [6] > 46 µM | Potency [7] > 46 µM | outcome [8] | Potency [17] | Potency [10] | outcome [11] | outcome [13] | activity change, negative = inhibition [14] 9.98% | Potency [15] | Potency [16]

CN(C)Cc1ccccc1-c1cc(Nc2ccccc2)ncn1
5.64%: max response [14, 19]
12.4%: max response [14, 20]
active: Potency [3] 15.8 µM
inactive: Potency [1] > 11.4 µM | activity change, negative = inhibition [2] 1.09% | activity change, negative = inhibition [4] -10.2% | activity, negative = inhibition [5] 9.68% | Potency [6] > 46 µM | Potency [7] > 46 µM | outcome [8] | Potency [17] | outcome [11] | outcome [13] | activity change, negative = inhibition [14] 4.87% | Potency [15] | Potency [16]

Cc1noc(C)c1-c1nccc(NCc2cccnc2)n1
21.8%: max response [14, 20]
inactive: Potency [1] > 11.4 µM | activity change, negative = inhibition [2] 7.38% | activity change, negative = inhibition [4] -9.01% | activity, negative = inhibition [5] 10.1% | Potency [6] > 46 µM | Potency [7] > 46 µM | outcome [8] | Potency [17] | Potency [10] | outcome [11] | outcome [13] | activity change, negative = inhibition [14] 4.68% | Potency [15] | Potency [16]
14.6%: max response [14, 19]
active: Potency [3] 0.158 µM | Potency [9] 3.98 µM
